TROY signal inh: blocks TROY-dependent signaling in reporter cells | AID 1347056 | hit rate 0.98% among 360,000 | inhibition, % at 10 µM | Q293 LMP1-TROYcd NF-kB luciferase reporter, 4 h;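 active = compounds whose plate-normalised and pattern-corrected inhibition of the luciferase reporter signal at the single screening dose is 50% or more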
HIF-2a block: blocks HIF-2a reporter activity | 786-0 RCC cells HIF-2a reporter, luciferase luminescence, overnight | hit rate 0.72% among 360,000 | inhibition, % at 18.8 µM;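 active = inhibition of the luminescence signal of 40% or more relative to plate controls, in a single-dose primary screen at 18.75 µM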
TWEAK-Fn14 inh: inhibitors of TWEAK-Fn14 interaction signaling; TWEAK-stimulated Fn14 reporter cells, luciferase luminescence, 8 h; hit rate 2% among 360,000; AID 1159606; inhibition, % at 10 µM; in the data active = inhibition above about 50%
aSyn 5UTR inh: MLPCN primary screen, SNCA 5' untranslated region | inhibition, % (tested at 7.5 µM) | hit rate 0.82% among 300,000 | alpha-synuclein 5'UTR reporter, inhibitor activity; in the data active = inhibition above about 60%;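 note: H4 neuroglioblastoma cells stably carrying SNCA 5'UTR luciferase fusion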
TRAIL sens C8: sensitizes caspase-8 expressing cells to TRAIL; NB7+C8 cells + TRAIL, ATPlite viability luminescence; inhibition (viability loss, TRAIL sensitization), % at 10 µM; hit rate 1% among 360,000;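 active = compounds causing at least 50% loss of cell viability in the single-dose screen, relative to plate controls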
HSP90 refold inh: blocks HSP90-mediated luciferase refolding in reticulocyte lysate; Rabbit reticulocyte lysate, luciferase refolding luminescence, 3 h; inhibition, % at 5.6 µM; hit rate 0.91% among 290,000;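 active = inhibition above the screen-wide mean plus 3 SD, computed separately per campaign, cut at about 16% in these data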;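 note: inhibitors lower the luminescence because luciferase stays unfolded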
Hits are given with their value; n = inactive; x = no result shown. Most compounds without a hit are left out; they make up all but 3.9% or so of the library.

SMILES | TROY signal inh | HIF-2a block | TWEAK-Fn14 inh | aSyn 5UTR inh | TRAIL sens C8 | HSP90 refold inh
CCOc1ccc(CCN2C(=O)C(=O)N([C@@H](CC(C)C)CN3CCC[C@H]3CN3C(=O)C(=O)NC[C@@H]3CC(C)C)C[C@@H]2Cc2ccc(O)cc2)cc1 | n | n | n | x | n | x
COc1ccc2cc3cc(C(=O)N4CCN(Cc5ccc6c(c5)OCO6)CC4)oc3nc2c1 | 54.2 | n | n | n | n | n
CCOC(=O)C/C(C)=N\Nc1nc(-c2ccccc2)cs1 | n | n | 50.8 | n | n | n
COc1ccc2c(c1)C1OCCC1C(c1ccco1)N2 (configuration not stated) | n | n | n | n | 83 | x
O=C(NNC(=O)c1ccncc1)Nc1ccc(N=Nc2ccccc2)cc1 | n | n | n | x | n | x
C[C@@H]1CCCCO[C@@H](CN(C)C(=O)CCC(F)(F)F)[C@@H](C)CN([C@H](C)CO)C(=O)c2cc(N(C)C)ccc2O1 | n | n | n | x | n | x
CCN(c1cccc(C(F)(F)F)c1)S(=O)(=O)c1ccc2c(c1)CCN2C(=O)C1CC1 | n | n | n | n | n | n
Cc1cc(C(=O)Nc2sc3c(c2C#N)CCCC3)no1 | n | n | n | n | 52 | n
CC1(C(=O)Nc2ccc3c(c2)OCCO3)CN(S(C)(=O)=O)CC(=O)N1CCCN1CCOCC1 (configuration not stated) | x | n | x | x | n | x
COc1ccc(OC)c(/C=C/C(=O)N2CCCc3ccccc32)c1 | n | n | n | n | n | n
O=C1c2ccccc2NC(c2ccccc2)N1Cc1ccccc1 (configuration not stated) | n | n | n | n | n | x
O=C(Nc1cccc(S(=O)(=O)Nc2ccc(Cl)cc2)c1)c1ccc(Cl)nc1 | 53 | n | 80 | n | n | n
CCCNC(=O)c1cc2c(c(-c3cccc(-c4cc5ccccc5o4)c3)n1)[C@H](CCO)N(C(=O)NC(C)C)C2 | n | n | n | x | n | x
Cc1cc(C)c(S(=O)(=O)N2CCN(C(=O)c3cc(=O)[nH]c4ccccc34)CC2)c(C)c1 | n | n | n | x | n | x
CN(C)c1ccc(/C=N/N=C/c2ccccc2O)cc1 | n | n | 59 | n | n | n
Oc1ccc(/C=N/Nc2nc(-c3cccnc3)nc3ccccc23)c(O)c1 | n | n | n | n | 55 | n
C=CCc1c(OC(C)=O)c2ccccc2n(C)c1=O | n | n | 55 | n | n | n
CCOC(=O)Cc1csc(NC(=O)CSc2ncnc3c2cnn3-c2ccc(OC)cc2)n1 | n | n | 61 | n | n | n
Cc1cc(C)c(S(=O)(=O)ON2C(=O)c3ccccc3C2=O)cc1C | n | n | n | n | n | n
Brc1nc(-c2ccccc2)nc(-c2ccccc2)c1Br | n | n | n | n | 94 | x
CC(=O)N1C[C@H]2CON(C)[C@H]2C[C@H]1c1cccc(-c2cc(Cl)cc(Cl)c2)c1 | n | n | n | x | n | x
Nc1ncnc2c(C3OC(CO)C(O)C3O)scc12 (configuration not stated) | 65 | 50 | 100 | x | 57 | x
CCc1cc2c(=O)nc3n(c2s1)Cc1ccccc1/C3=C(/O)c1ccc(F)cc1 | n | n | 100 | n | n | n
CC(=O)NC(c1ccccc1)c1nc(/C=C/c2ccccc2)cs1 (configuration not stated) | n | n | n | x | n | x
O=C(c1ccccc1)N1CCN(c2ccc([N+](=O)[O-])c(NCc3cccnc3)c2)CC1 | n | n | n | n | n | n
SMILES | TROY signal inh | HIF-2a block | TWEAK-Fn14 inh | aSyn 5UTR inh | TRAIL sens C8 | HSP90 refold inh
Cc1[nH]c2ccc(C(=O)N3CCN(c4ccccc4Cl)CC3)cc2c1C | n | n | n | n | n | n
CCOC(=O)N1CCN(S(=O)(=O)c2ccc(C(=O)NNc3nc4cc(C)cc(C)c4s3)cc2)CC1 | n | n | n | 66 | n | n
CS(=O)(=O)c1ccccc1C(=O)Nc1ccc(-c2nc3ccccc3[nH]2)cc1 | n | n | n | n | n | n
OC(c1cccc(Cl)c1)c1nc(-c2csc3ccccc23)cs1 (configuration not stated) | n | n | n | x | n | x
NC(=O)c1ccsc1NC(=O)c1ccc(S(=O)(=O)N2CCCc3ccccc32)cc1 | 61.4 | n | 92.1 | n | n | n
CCN(CC)C(=O)[C@H]1C[C@H](CC(=O)NCC23CC4CC(CC(C4)C2)C3)C(=O)N2CCc3c([nH]c4ccc(Cl)cc34)[C@]12C | n | n | 54 | x | n | x
O=C(Nc1ncccc1O)c1ccc2ccccc2c1 | n | n | n | n | n | 17
Cc1nn(CC(=O)N(CC(C)C)C2CCS(=O)(=O)C2)c(C)c1[N+](=O)[O-] (configuration not stated) | n | n | n | x | n | x
COc1ccc(NC(=O)CCc2nc3ccccc3c(=O)[nH]2)cc1S(=O)(=O)N1CCCCC1 | n | n | n | x | n | x
Cc1ccc2[nH]c3c(c2c1)CCCC3NC(=O)CCl (configuration not stated) | n | n | 71 | n | n | n
Cc1ccccc1CC(=O)N1CCC(CCC(=O)NC2CC2)CC1 | n | n | n | x | n | x
Cc1c(O)c(=O)ccn1Cc1ccccc1 | n | n | n | 68 | n | n
CNc1ncnc2c1cnn2C1CCCCO1 (configuration not stated) | n | n | n | x | n | x
O=[N+]([O-])c1ccc(Cl)c(CN2CCN(c3ncc(Cc4ccccc4)cn3)CC2)c1 | x | n | x | x | n | x
CCc1ccc(NC2=CC(=O)C(=O)c3ccccc32)cc1 | n | n | n | x | 93 | x
CN(Cc1ccc(Cl)c(Cl)c1)C(C(=O)NCc1ccccc1)c1ccc(C(F)(F)F)cc1 (configuration not stated) | x | n | x | x | n | x
O=C(NCc1ccccc1)c1cc(C2CCCCN2C(=O)c2ccccc2)on1 (configuration not stated) | n | n | n | x | n | x
Cc1ccc(/C=N/Nc2nc3ccccc3s2)o1 | n | n | 60.3 | n | n | n
CC1(C)N=C(N)N=C(N)N1c1cccc(C#N)c1 | n | n | n | x | 82 | x
CCOC(=O)CNC(=O)CSc1nnc(NC(=O)c2ccc3c(c2)OCO3)s1 | n | n | n | n | 83.1 | n
COc1ccc(-c2coc3cc4oc(=O)cc(-c5ccccc5)c4cc23)cc1F | n | n | n | 113 | n | n
COc1ccc(C2=Nc3ccccc3N(C(=O)c3cc(Cl)cc(Cl)c3)C2C(=O)NCc2ccccc2)cc1 (configuration not stated) | x | n | x | x | n | x
CCc1ccc(C=C2SC(=S)N(CCCC(=O)Nc3ccc(C(=O)O)cc3)C2=O)cc1 | n | 50.9 | n | x | n | x
CCCCOCCCNC(=O)C[C@@H]1C[C@@]2(C(=O)OCC)CCC=C2N(Cc2ccc(Cl)cc2Cl)C1=O | n | n | n | x | n | x
COc1ccc2nc(Nc3sc4c(c3C(N)=O)CCCC4)sc2c1 | 57.8 | n | n | x | n | n
O=C(N/N=C/C=C/c1ccccc1)c1n[nH]c2c1CCC2 | n | n | n | 70.2 | n | n

Bioassay records: PubChem BioAssay, several laboratories
